# High-throughput results as filed in PubChem BioAssay.
# LMNA splice mod – changes lamin A minigene splicing in HeLa cells; actives 0.01% (n = 200,000); AID 1487; Potency, µM (highest dose often 46.1 µM), for the others: at the highest dose ratio change, negative = inhibition, actives largely listed as inhibitors; HeLa LMNA splicing GFP/RFP minigene ratio, 48 h; active = well fitted inhibition curve with a large enough effect in the signal ratio, with a control signal flat, not every such curve was filed as active; inconclusive = small, poorly fitted or top-dose-only effect, or effect the other way, or a change in a side signal; the % refers to the signal ratio; also: potency is read from the fitted curve at half-maximal effect
#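 S3 HeLa cells stably expressing lamin A-EGFP splicing minigene plus DsRed2, 600 cells/well, 48 h compound exposure at 37C. Laser-scanning cytometry; analysed as GFP (500-530 nm)/RFP (575-640 nm) total intensity ratio; 0.5% DMSO vehicle.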
# HPGD block – inhibitors of human 15-hydroxyprostaglandin dehydrogenase (HPGD). P15428. purified HPGD, NADH fluorescence kinetic, PGE2 substrate. Potency, µM, for the others: at the highest dose activity change, negative = inhibition, hits mostly inhibitors. actives 4.3% (n = 150,000); also: potency is read from the fitted curve at half-maximal effect
# Target sequence (P15428 whole entry, looked up): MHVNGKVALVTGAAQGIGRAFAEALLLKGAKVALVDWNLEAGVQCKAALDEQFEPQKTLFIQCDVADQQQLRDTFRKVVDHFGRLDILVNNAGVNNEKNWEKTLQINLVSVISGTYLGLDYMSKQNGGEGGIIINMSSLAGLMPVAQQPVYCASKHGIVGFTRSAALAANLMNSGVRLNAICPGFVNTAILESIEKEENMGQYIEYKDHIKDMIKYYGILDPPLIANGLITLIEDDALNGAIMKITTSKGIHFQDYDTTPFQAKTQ
#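 20 nM HPGD preincubated 15 min at room temperature with compound in 50 mM Tris-HCl pH 8, 0.01% Tween 20. Started with 1 mM NAD+ and 30 uM prostaglandin E2; NADH fluorescence (360/450 nm) read 5 times over 30-s intervals, last minus first.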
# ALDH1A1 block – blocks purified human ALDH1A1 activity. P00352. actives 7.3% (n = 220,000). AID 1030. Potency, µM (series often up to 75.3 µM), for inactives: at the top dose activity, negative = inhibition, most hits filed as inhibitors. Purified ALDH1A1, NADH fluorescence, propionaldehyde substrate;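 also: potency is read from the fitted curve at half-maximal effect; plate controls were no enzyme wells and a reference inhibitor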
# PNC assembly inh – blocks assembly of the perinucleolar compartment; PC3M PTB-GFP, PNC prevalence imaging, 16 h; hits give low values; activity change (PNC), negative = inhibition, % at 10 µM; actives 3.1% (n = 140,000); AID 2417;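 active = readout at or below -70, meaning at least 70% loss of cells showing the perinucleolar compartment, a nuclear body marking cancer cells; inconclusive = readout between -30 and a set limit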;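 also: plate controls were DMSO wells for no effect and camptothecin positive control wells for full effect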
#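 Compounds are pinned in duplicate onto adhered PC3M cells stably expressing GFP-tagged PTB and incubated 16 h at 37 C. Cells are then fixed, nuclei stained with Hoechst, and PNC-positive cells counted.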
# 12-hLO inh – blocks human 12-lipoxygenase activity | AID 1452 | purified 12-hLO, xylenol orange hydroperoxide absorbance | Potency, µM (series often up to 57.1 µM), inactives show top-dose activity change, negative = inhibition, actives largely listed as inhibitors | actives 0.12% (n = 150,000); active = well fitted inhibition curve with a large enough effect; inconclusive = small, poorly fitted or top-dose-only effect; also: potency is read from the fitted curve at half-maximal effect; nearly all actives have a fitted effect of over 55% in size
#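 Lipoxygenase turnover measured by absorbance at 573 and 405 nm after Fe-XO development. Human 12hLO 150 nM, arachidonate 40 uM, pH 7.0 Hepes buffer with detergent; 15 min compound preincubation, 30 min reaction.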
# * hit, by the source's call; ? = inconclusive; · = no result shown; [ ] = another dose, or the depositor's remark. The list is not random: actives were taken first. Their share in the collection is about 10%. Unless noted, calls follow the shape of the dose curve; as a rule, active = well fitted inhibition curve with a large enough effect (not every such curve was filed as active); inconclusive = small, poorly fitted or top-dose-only effect, or another doubt; inactive = no such curve, though single readings can be large or run the other way. Unless noted, % is scaled to controls: 0 for no effect and ±100 for the full control effect.
SMILES,LMNA splice mod,HPGD block,ALDH1A1 block,PNC assembly inh,12-hLO inh
Cc1noc2ncc(C(=O)c3cc(F)ccc3O)cc12,14%,-18%,-1%,11,-4%
Cc1cccc(CSc2ncnc3ccccc23)c1,?,·,-2%,·,·
OCC1(Cc2ccccc2)CCN(CCCC2CCCC2)CC1,·,·,-1%,·,·
O=S(=O)(NCCc1csc2nc(-c3ccc(Cl)cc3)nn12)c1cccs1,14%[46 µM],·,·,·,·
O=C(NNC(=O)c1ccccc1C(=O)O)c1ccc(O)cc1,-13%[9.22 µM],·,-2%,·,·
C/C(=N\NC(=O)CC1(C)OCCO1)c1cccs1,-1%,-4%,11%,-88*,0%
Cc1ccc(NC(=O)CSc2nnc(CNC(=O)c3c(F)cccc3Cl)o2)cc1,9%,-14%,-3%,-91*,-9%
O=C(COC(=O)c1ccc2c(c1)S(=O)(=O)N=C1CCCCCN12)NCc1cccs1,·,·,14µM*,·,·
COc1ccc(NC(=O)c2ccc(Cl)c(NC(=O)c3ccncc3)c2)cc1,23%[46 µM],·,-14%,·,·
COc1cc(/C=C2\SC(=Nc3c(C)n(C)n(-c4ccccc4)c3=O)NC2=O)ccc1O,-5%,14µM*,-5%,11,0%
CCN(CC)C(=O)c1cc2cc([N+](=O)[O-])ccc2s1,3%,28µM*,-5%,-10,2%
O=C(NCCc1ccccc1Cl)c1ccc2c(c1)nc1n2CCOC1,-1%[46 µM],·,·,·,·
COc1ccc(CCCc2n[nH]c(=S)o2)cc1C,27%[46 µM],·,8.9µM*,·,·
Cc1c(C(=O)O)nc(/C=C\C(=O)O)[nH]c1=O,·,-5%,20%[13.5 µM],·,-1%[11.4 µM]
CCN1C(=O)c2cccc3c(S(=O)(=O)NCc4ccco4)ccc1c23,-27%,-6%,?,-21,0%
Cc1cc(/C=C(\C#N)C(=O)Nc2ccc(F)cc2)c(C)n1-c1ccc(N2CCOCC2)c([N+](=O)[O-])c1,?,-16%,16µM*,27,-3%
CN(C)c1ccnc(Oc2ccccc2)c1C#N,-12%,?,?,52,4%
CCC(C)c1ccc(O)c(NC(=O)c2cccnc2)c1 (configuration not stated),-10%,-10%,11µM*,-11,3%
CSc1ccc(C(=O)C2CCCN(C(=O)CCCn3cncn3)C2)cc1 (configuration not stated),·,·,16µM*,·,·
COc1ccc(NS(=O)(=O)c2cc(S(C)(=O)=O)ccc2C)cc1,?,-6%,28µM*,8,1%
Cc1sc(NC(=O)c2cccs2)c(C(=O)OC(C)C)c1C,2%,?,?,-100*,3%
COCCOC(=O)c1c(NC(=O)CN2CCCc3ccccc32)sc(C(N)=O)c1C,-2%,·,-2%,?,0%
COc1ccc(OC)c(/C=N/NC(=O)c2cc3c(OC)c(OC)ccc3[nH]2)c1,-12%,-17%,-14%,-112*,-2%
COc1ccc(N2CC(NC(=O)COc3cccc(C)c3)CC2=O)cc1OC (configuration not stated),1%[46 µM],·,·,·,·
Cc1c(C(=O)N2CCC(C)CC2)c(S(=O)(=O)Nc2cccc(C(F)(F)F)c2)c(C)n1C,-6%[46 µM],·,·,·,·
SMILES,LMNA splice mod,HPGD block,ALDH1A1 block,PNC assembly inh,12-hLO inh
Brc1ccc(-c2nnc(-c3ccccc3Br)o2)cc1,2%,?,?,20,-18%
O=C(CSCc1ccc([N+](=O)[O-])cc1)NN=C1CCCCCC1,-10%,0%,5µM*,-29,-11%
COc1ccc(CCNC(=O)c2c(C)oc3ncn(CC(C)C)c(=O)c23)c(OC)c1,9%[46 µM],·,·,·,·
CN(C)c1ccc(C(=S)NCc2ccco2)cc1,11%,?,5µM*,-17,-5%
CC(=O)NC(Cc1ccc(C(C)C)cc1)C(=O)NC1CCN(C(=O)c2cccc(C)c2)CC1 (configuration not stated),6%[46 µM],·,25µM*,·,·
COc1ccc(Nc2nc(N)nc(CSc3nc(C)cc(C)n3)n2)cc1,21%[46 µM],·,1%,·,·
Cc1cccc2c1[nH]c1nc(N/N=C\c3ccco3)nnc12,-9%,-7%,-16%,21,5%
O=C1NC(=O)/C(=C\c2cn(Cc3ccccc3F)c3ccccc23)N1,·,·,14µM*,·,·
CC(=O)Nc1ccccc1NC(=O)c1ccc(C)c(C)c1,0%[46 µM],·,-2%,·,·
Cn1cc(S(=O)(=O)c2cccc(Cl)c2)c(=O)c2cc(F)c(N3CCCCCC3)cc21,9%[46 µM],·,·,·,·
CCc1ccc(CN(C(=O)Nc2cccc(Cl)c2)c2ccccn2)cc1,-11%[46 µM],·,·,·,·
Cc1cccc2c(=O)cc(CSc3ccccc3NC(=O)c3cccc(Cl)c3)[nH]c12,-7%[46 µM],·,·,·,·
Cc1ccc(C(=O)c2ccccc2C(=O)OCC(=O)NCC2CCCO2)cc1 (configuration not stated),·,·,5%,·,·
O=C(CC1C(=O)CCCC1=O)c1ccccc1,-15%[46 µM],·,8.9µM*,·,·
CCOC(=O)c1sc(S(C)=O)c2c1CCc1conc1-2 (configuration not stated),-22%[46 µM],·,4.5µM*,·,·
COc1ccc(/C(N)=N/OC(=O)Cc2ccc(OC)c(OC)c2)cc1,?,·,7.9µM*,-15,2%
CC(C)CC(C)c1cc(N)nc2nc3ccccc3n12 (configuration not stated),-1%[46 µM],·,-3%,·,·
Cc1c(C(=O)OCC(=O)N2CC(C)OC(C)C2)oc2ccc(Br)cc12 (configuration not stated),?,?,0.18µM*,?,-6%
O=C(Nc1ccc(N2CCN(C(=O)c3cccs3)CC2)c(Cl)c1)c1ccco1,-26%,-5%,28µM*,?,-2%
O=C(O)C(=O)/C=C(\O)c1ccc(Br)cc1,·,-7%,-7%[13.5 µM],·,-7%[11.4 µM]
O=C(c1ccc(S(=O)(=O)c2ccccc2Cl)c([N+](=O)[O-])c1)N1CCCCCC1,?,25µM*,?,-105*,-6%
CC1Cc2ccccc2N1C(=O)c1ccc(N2CCCCC2)c([N+](=O)[O-])c1 (configuration not stated),?,-19%,22µM*,-20,0%
CC(C)[C@H](NC(=O)c1ccco1)C(=O)OCC(=O)Nc1cccc(F)c1,-15%[46 µM],·,11%,·,·
CCOC(=O)c1sc(NC(=O)C2CC=CCC2C(=O)O)nc1C (configuration not stated),-2%,-15%,0.13µM*,22,-4%
CC(OC(=O)c1ccncc1)C(=O)NC1CCCC1 (configuration not stated),·,·,5%,·,·
COc1ccc(S(=O)(=O)N(NC2=NS(=O)(=O)c3ccccc32)C(=O)C(C)C)cc1,·,·,2%,·,·
CC(C)(C)OC(=O)N1CCC(c2c(C(=O)NCCN3CCOCC3)cnn2-c2cccc(Cl)c2)CC1,2%[46 µM],·,·,·,·
